GSH bead fluor – GSH bead compound fluorescence profile | GSH beads flow cytometry, compound fluorescence 488/530 nm; active compounds read high | fluorescence (KMESF) at 10 µM | 190,000 tested, 0.25% active; in the data active = fluorescence above about 89;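 note: glutathione beads carrying GST-tagged Bcl family fusion proteins plus one bare bead set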
RGS7-Gao reg – regulators of human RGS7-Galphao interaction; Multiplexed bead flow cytometry, RGS7-Galphao binding; actives lie on both sides; binding response (% of control), % at 10 µM; P09471; 220,000 tested, 0.35% active; in the data active = binding response below about 49% or above about 150%; inconclusive = no clear call, values can overlap the other calls; inactive = in between;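 note: fluorescent Galphao held in activated GDP-AlF4 state binding bead-coupled RGS7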
RGS16-Gao – RGS16-Galphao interaction regulator (human). O15492+P09471. bead-based flow cytometry RGS16-Galphao binding, fluorescence; actives lie on both sides. binding response (% of control), % at 10 µM. AID 1441. 220,000 tested, 0.38% active;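 note: Galphao activated by GDP with aluminum fluoride before binding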
Target sequence (O15492 whole entry, looked up): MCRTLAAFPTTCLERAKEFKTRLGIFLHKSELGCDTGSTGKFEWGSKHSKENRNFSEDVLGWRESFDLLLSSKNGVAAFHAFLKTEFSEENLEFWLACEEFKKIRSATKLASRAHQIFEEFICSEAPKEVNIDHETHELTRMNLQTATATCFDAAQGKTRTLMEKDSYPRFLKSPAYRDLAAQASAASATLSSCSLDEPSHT
Target sequence (P09471 whole entry, looked up): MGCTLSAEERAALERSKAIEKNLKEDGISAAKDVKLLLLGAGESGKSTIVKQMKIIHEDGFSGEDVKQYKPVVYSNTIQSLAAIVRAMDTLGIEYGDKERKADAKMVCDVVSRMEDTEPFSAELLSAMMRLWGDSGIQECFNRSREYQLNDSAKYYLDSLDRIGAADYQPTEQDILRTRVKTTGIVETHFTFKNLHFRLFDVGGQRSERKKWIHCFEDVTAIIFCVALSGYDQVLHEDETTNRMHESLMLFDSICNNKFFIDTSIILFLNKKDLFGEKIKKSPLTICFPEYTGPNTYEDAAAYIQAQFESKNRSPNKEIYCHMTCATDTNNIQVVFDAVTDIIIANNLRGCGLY
Avidin fluor – avidin bead compound fluorescence profile. 220,000 tested, 0.38% active. AID 1775. Avidin beads, compound fluorescence 488/530 nm, flow cytometry; active compounds read high. fluorescence (KMESF) at 10 µM; in the data active = fluorescence above about 47
RGS8-Gao – regulators of human RGS8-Galphao interaction | P09471 | multiplexed bead flow cytometry, RGS8-Galphao binding; actives lie on both sides | response (percent of control binding), % at 10 µM | 220,000 tested, 0.34% active | AID 1423; in the data active = response below about 60% or above about 140%; inactive = in between;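 note: Galphao activated as the GDP aluminium fluoride complex binding bead-coupled RGS8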
RGS4-Gao reg – human RGS4-Galphao interaction regulation; P09471; 220,000 tested, 0.33% active; AID 1415; Multiplexed bead flow cytometry, RGS4-Galphao binding; actives lie on both sides; binding response (% of control), % at 10 µM; in the data active = binding response below about 49% or above about 150%; inactive = in between;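 note: fluorescent Galphao activated with aluminum fluoride binding bead-coupled RGS4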
RGS-Gao – RGS4-Galphao interaction regulator (human); AID 1504; multiplexed bead flow cytometry, RGS–Galpha-o binding; 1,600 tested, 99% active; shares compounds with RGS16-Gao; RGS4–Galpha-o binding response, % at 10 µM;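 note: fluorescently labeled Galpha-o bound to GDP with aluminium fluoride binding biotinylated RGS beads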
Avidin counter – biotin-avidin bead binding disruption counter-screen; shares compounds with RGS16-Gao; streptavidin beads, fluorescein-biotin binding, flow cytometry; inhibition, % at 10 µM; 1,700 tested, under 10 active; AID 1783;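 active = inhibition above 50%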;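 note: median green fluorescence of gated singlet beads compared with DMSO control wells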
RGS8-Gao single – confirmation of regulators of human RGS8-Galphao interaction. shares compounds with RGS16-Gao. bead-based flow cytometry RGS8-Galphao binding, fluorescence; actives lie on both sides. binding response (% of control), % at 10 µM. 1,700 tested, 3% active; in the data active = binding response below about 72% or above about 130%; inactive = in between;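 note: Galphao activated as GDP AlF4 complex before binding bead RGS8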
RGS7-Gao confirm – RGS7-Galphao interaction regulation, single point confirmation | response (percent of control binding), % at 10 µM | AID 1837 | 1,700 tested, 7.8% active | shares compounds with RGS16-Gao | bead-based flow cytometry RGS7-Galphao binding; actives lie on both sides; in the data active = response below about 75% or above about 130%; inactive = in between;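 note: fluorescent Galphao activated with GDP and aluminum fluoride binding bead-coupled RGS7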
RGS16-Gao conf – RGS16-Galphao interaction regulation, single point confirmation; shares compounds with RGS16-Gao; bead-based flow cytometry, RGS16-Galphao binding; actives lie on both sides; response (% of control binding), % at 10 µM; 1,700 tested, 4% active; AID 1838; in the data active = response below about 74% or above about 130%; inactive = in between;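 note: Galphao activated as the GDP aluminium fluoride complex binding bead-coupled RGS16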
RGS4-Gao single – RGS4-Galphao interaction regulation, single point confirmation. binding response (% of control), % at 10 µM. shares compounds with RGS16-Gao. 1,700 tested, 4% active. RGS4-Galphao binding, multiplexed bead flow cytometry; actives lie on both sides; in the data active = binding response below about 74% or above about 130%; inactive = in between
RGS19-Gao single – confirmation of regulators of human RGS19-Galphao interaction. bead-based flow cytometry RGS19-Galphao binding; actives lie on both sides. shares compounds with RGS16-Gao. 1,700 tested, 5% active. response (percent of control binding), % at 10 µM; in the data active = response below about 50% or above about 160%; inactive = in between
A number is an active result; i = inactive; ? = inconclusive; nt = no result given; [ ] = remark or other dose. Only some compounds are listed: those with a hit (about 1.2% of all), similar ones and a draw of the others. Unless noted, the rule behind the calls is not given here.

SMILES	GSH bead fluor	RGS7-Gao reg	RGS16-Gao	Avidin fluor	RGS8-Gao	RGS4-Gao reg	RGS-Gao	Avidin counter	RGS8-Gao single	RGS7-Gao confirm	RGS16-Gao conf	RGS4-Gao single	RGS19-Gao single
CN(CC1CCOCC1)C(=O)CC1C(=O)NCCN1C/C=C/c1ccccc1 (stereo not given)	i	i	i	i	i	i	nt	nt	nt	nt	nt	nt	nt
CCOC(=O)CSc1nc2ccccc2c(=O)n1CC1CCCO1 (stereo not given)	i	i	i	i	56.6	i	70.8	i	i	i	i	i	i
CSc1ccc(C2C(C#N)=C(N)Oc3c2ccc(=O)c2c(C)oc(C)c32)cc1 (stereo not given)	159	254[activator]	i	93	i	180[activator]	nt	i	i	i	i	i	i
COC(=O)C1(Cc2ccccc2)NC(c2ccc(F)cc2)C2C(=O)N(C)C(=O)C21 (stereo not given)	i	40	-7.0	i	38	32	nt	i	i	63	i	72	i
O=C(NC(C(=O)O)c1ccccc1)c1ccc(S(=O)(=O)N2CCOCC2)cc1 (stereo not given)	i	i	i	i	i	i	nt	nt	nt	nt	nt	nt	nt
Cc1onc(-c2ccccc2)c1CNS(=O)(=O)c1ccccc1	nt	?	i	i	i	i	nt	nt	nt	nt	nt	nt	nt
O=C(c1cc2ccc([N+](=O)[O-])cc2oc1=O)N1CCOCC1	i	i	i	i	i	i	nt	nt	nt	nt	nt	nt	nt
Cc1ccccc1NC(=S)NCc1cccn1C	i	i	178[activator]	i	i	i	97	i	i	i	i	i	i
O=C1C(Cl)=C(N2CCOCC2)C(=O)N1CCc1ccccc1	i	i	i	i	i	i	nt	nt	nt	nt	nt	nt	nt
Cc1[nH]c2ccccc2c1SCc1ccccc1	i	i	i	i	i	i	nt	nt	nt	nt	nt	nt	nt
CCc1cccc(CC)c1NC(=O)C1CC(=O)N(c2ccc3c(c2)OCCO3)C1 (stereo not given)	i	i	-578	i	i	i	86	nt	nt	nt	nt	nt	nt
CCC(=O)NC(c1ccc(OC)c(OC)c1)c1cc(Cl)c2cccnc2c1O (stereo not given)	i	i	i	i	i	i	nt	nt	nt	nt	nt	nt	nt
CCOC(=O)C1CCN(C(=O)Cc2cccc3ccccc23)CC1	i	i	i	i	i	i	nt	nt	nt	nt	nt	nt	nt
O=C1c2cccc3c([N+](=O)[O-])ccc(c23)C(=O)N1CCc1ccccn1	nt	?	i	i	i	i	nt	nt	nt	nt	nt	nt	nt
O=c1ccc2cc(S(=O)(=O)N3CCN(c4cc(Cl)ccc4Cl)CC3)ccc2o1	i	nt	nt	nt	nt	nt	nt	i	i	i	i	i	i
O[C@@H]1C2CCCC1[C@]1(O)CCCCC1C2 (stereo not given in full)	i	i	i	i	i	i	nt	nt	nt	nt	nt	nt	nt
Oc1ccc(N=Nc2n[nH]c(-c3ccccc3)n2)cc1	i	i	14	i	i	i	91	i	i	56	72	72	35
CCOc1ccc(NC(=O)CC2C(=O)N(c3ccccc3)C(=O)N2Cc2ccccn2)cc1 (stereo not given)	i	i	i	i	144.1[activator]	i	135.3	i	i	i	i	i	i
COCCNC(=O)Cn1nc(-c2ccccc2OC)ccc1=O	i	i	i	i	158[activator]	i	133	i	i	i	i	i	i

Screening results (PubChem BioAssay)
